Measurements: PubChem BioAssay (NCI)
“And” between values parts separate entries of the source, which are not always exact repeats. Equal values may be shown once. About 79,000 compounds went through this panel and 15% of them were active in at least one assay; those are over-represented in the sample as a whole. Rule as the data show it: active = growth inhibition above about 70%; inactive = the rest.

Tests used:
[1] = NCI Yeast Anticancer Drug Screen. Data for the rad50 strain (AID 155);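 also: 0% = growth of vehicle-only cultures of the same strain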; conditions: S. cerevisiae rad50 strain growth inhibition; at 50.0 µM; active compounds read high
How it was run: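 DNA repair mutant yeast, compound exposure, growth read-out; inhibition is taken relative to vehicle.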

[2] = NCI Yeast Anticancer Drug Screen. Data for the mec2-1 strain (AID 157); conditions: S. cerevisiae mec2-1 strain, at 50.0 µM, active compounds read high
How it was run: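 Strain: mec2-1 (DNA repair/cell cycle alteration). Compound exposure, then growth measured; inhibition expressed relative to vehicle.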

[3] = NCI Yeast Anticancer Drug Screen. Data for the sgs1 mgt1 strain (AID 161);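 also: 0% = growth of cultures given vehicle only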; conditions: S. cerevisiae sgs1 mgt1 strain, at 50.0 µM, active compounds read high
How it was run: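 Genetically altered yeast, compound exposure, growth inhibition relative to vehicle.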

[4] = NCI Yeast Anticancer Drug Screen. Data for the cln2 rad14 strain (AID 165);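 also: 0% = growth equal to vehicle treated cultures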; conditions: S. cerevisiae cln2 rad14 strain, at 50.0 µM, active compounds read high
How it was run: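 Compounds are applied to the cln2 rad14 yeast strain, and growth is then compared with that of vehicle-treated cultures to give inhibition.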

[5] = NCI Yeast Anticancer Drug Screen. Data for the bub3 strain (AID 167); conditions: S. cerevisiae bub3 mutant strain, at 50.0 µM, active compounds read high
How it was run: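 In this screen, a yeast mutant lacking normal mitotic checkpoint function is challenged with compound. Relative growth versus vehicle gives the inhibition value.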

[6] = NCI Yeast Anticancer Drug Screen. Data for the mlh1 rad18 strain (AID 175); conditions: S. cerevisiae mlh1 rad18 strain growth inhibition; at 50.0 µM; active compounds read high
How it was run: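 Read-out is yeast growth inhibition, calculated against vehicle-only controls. The compound was applied to a strain engineered with DNA damage repair alterations.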

Measured: growth inhibition

CCOC(=O)CC1(O)C=CC(=O)C=C1
inactive: [1] 9.25% and 14.2% | [2] 0.5% and -5.6% | [3] 0.55% and -5.1% | [4] 15.1% and 21.2% | [5] 6.65% and 22.9% | [6] -6.2% and 36.4%

CCCCNC(=S)S
inactive: [1] -1.1% and -33.5% | [2] -19.8% and -30.9% | [3] 0.65% and -20.4% | [4] -7.65% and -14.2% | [5] 11% and -23.7% | [6] -6.9% and -22.5%

Cc1ccc(S(=O)(=O)N2CCCCCC2)cc1
inactive: [1] 10.8% and -9.2% | [2] 15.8% and -2.65% | [3] -13.7% and -5.75% | [4] 1.6% and -7.75% | [5] -6.7% and -2.85% | [6] -10.6% and -0.45%

C=CCC1=C(C)C(OC(=O)C=C(C)C)CC1=O (stereo unspecified)
inactive: [1] 19.8% and -4.3% | [2] -4% and -13.8% | [3] -6.15% and -6% | [4] 0.25% and -26.2% | [5] 3.6% and -13.3% | [6] -22% and -37%

Cc1cc(=O)[nH]c2ccc(Cc3ccccc3)cc12
inactive: [1] -1.2% and 28.1% | [2] 10.4% and 5.75% | [3] -7.75% and 17.6% | [4] -26.2% and 6% | [5] -4.6% and -2.65% | [6] 16.9% and 21.9%

O=c1[nH]c(=O)n(C2OC(CO)C(O)C2O)c2nccnc12 (stereo unspecified)
inactive: [1] 10.5% and 5.1% | [2] 8.9% and 4.95% | [3] 0.55% and -5.75% | [4] 26.8% and 2.95% | [5] -13.2% and -20.9% | [6] 4.55% and -11.4%

O=C(/C(=N/N(C(=O)c1ccccc1)c1ccccc1)c1ccccc1)c1ccccc1
inactive: [1] 29.4% and 22.2% | [2] 5.2% and -1.9% | [3] 19% and 16.8% | [4] -12.4% and 16.6% | [5] -3.85% and -6.05% | [6] 8.65% and 26.4%

O=C1O/C(=C(/C(=O)O)c2ccc(O)cc2)C(O)=C1c1cc2c3c(c(O)cc(C4=C(O)/C(=C(\C(=O)O)c5ccc(O)cc5)OC4=O)c3c1)OC2=O
inactive: [1] -12.8% and -7% | [2] -7.25% and -10.4% | [3] -8.55% and 5.6% | [4] -0.65% and -9.85% | [5] -5% and -1.65% | [6] 3.4% and 4.6%

Cc1cc(=O)[nH]c2ccccc12
inactive: [1] 26.6% and 14% | [2] -6.3% and -2.8% | [3] -7.8% and -30.9% | [4] 6.3% and 21.8% | [5] 7.05% and -10.1% | [6] 6.45% and 12.5%

CCCCOc1ccc2nc3cc(Cl)ccc3c(Cl)c2n1
inactive: [1] 1.85% and -16.5% | [2] -10.8% and -43.5% | [3] -9.75% and 22.9% | [4] 5.7% and 17.4% | [5] -12.2% and 8.6% | [6] 25.8% and 3.55%

Cc1ccc(S(=O)(=O)Oc2cc(N)c3c(n2)CCC3)cc1
inactive: [1] -4.7% and 5.5% | [2] -13.6% and -7.8% | [3] 7.8% and -23.3% | [4] -48.2% and 6.55% | [5] -16.2% and -0.65% | [6] -3.45% and 0.5%

C1=NCCCN1
inactive: [1] 19.4% and 21.4% | [2] -7.95% and -23.4% | [3] 13.3% and 20.6% | [4] 9.4% and 6.35% | [5] 18.2% and 3% | [6] 22.2% and 18.6%

CC1(c2cccs2)NC(=O)NC1=O (stereo unspecified)
inactive: [1] 19.6% and 3.7% | [2] -6.2% and 9.05% | [3] 6.25% and 6.1% | [4] -41% and 2.3% | [5] 0.95% and 8.8% | [6] 7.1% and -3.55%

CC1(O)C(=O)OC(CO)C1O (stereo unspecified)
inactive: [1] 1.4% and 7.1% | [2] 1.6% and 7.15% | [3] -3.45% and -1% | [4] -15.8% and -6.6% | [5] -5.65% and 2.4% | [6] 5.1% and 3.25%

COc1ccc(-c2[nH]c(=O)n(C3OC(CO)C(O)C(O)C3O)c(=O)c2C#N)cc1 (stereo unspecified)
inactive: [1] 7.65% and 19.9% | [2] 5.4% and 6.1% | [3] -8.55% and 1.1% | [4] 36.9% and 13.5% | [5] 6.95% and 7.6% | [6] -78.4% and -59%

CC12CCC(C1)C(C)(C)C2OC(=O)c1ccccc1C(=O)O (stereo unspecified)
inactive: [1] 11.5% and 22.9% | [2] 29.1% and -13.2% | [3] 20.4% and -25.9% | [4] 4.6% and -8.6% | [5] 13.8% and 1.3% | [6] 8.9% and 5.2%

O=c1nc(-c2ccccc2)cc(CC(O)(c2ccc(C(F)(F)F)cc2)c2ccc(Cl)c(Cl)c2)[nH]1 (stereo unspecified)
inactive: [1] 1.8% and 28.8% | [2] 15% and 15.4% | [3] 5.55% and 25.8% | [4] -17.8% and -26.6% | [5] 25.7% and 54.4% | [6] 8.35% and 11.3%

O=C(CCCCCCCCC(=O)NCC1(c2ccccc2)CCN(Cc2ccccc2)CC1)NCC1(c2ccccc2)CCN(Cc2ccccc2)CC1
inactive: [1] -7.45% and 8.25% | [2] -17.1% and 6.25% | [3] -13.8% and -19.2% | [4] -11.4% and 2.2% | [5] 10.4% and 3.6% | [6] -0.55% and 26.4%

O=C(O)C1OC1C(=O)O (stereo unspecified)
inactive: [1] -24.1% and -0.45% | [2] -30.2% and -4.6% | [3] -23.9% and -5.4% | [4] -39.7% and -23.8% | [5] -21.5% and -5.95% | [6] -10.4% and 13.7%

O=C(O)CC(c1ccccc1)c1ccccc1
inactive: [1] -47.2% and 9.6% | [2] -39% and -5.4% | [3] -2.95% and 2.15% | [4] 3.35% and -3.55% | [5] -30.6% and -21.7% | [6] -28.1% and -0.95%

COC1OCC(OC(=O)c2ccccc2)C(OC(=O)c2ccccc2)C1OC(=O)c1ccccc1 (stereo unspecified)
inactive: [1] 7.5% and 19.6% | [2] 1.15% and -3.25% | [3] 15.7% and -3.7% | [4] 19.5% and -0.3% | [5] -1.55% and -3.65% | [6] 6.15% and -8.55%
